# Experiments:
# Type in all cases: functional
# [1] = system: Plasmodium falciparum; assay: GSK_TCMDC: Inhibition of Plasmodium falciparum 3D7 in whole red blood cells, using parasite LDH activity as an index of growth. Test compounds present at 2uM
# [2] = system: Plasmodium falciparum; assay: GSK_TCMDC: Inhibition of Plasmodium falciparum Dd2 in whole red blood cells, using parasite LDH activity as an index of growth. Test compounds present at 2uM
# [3] = system: HepG2; assay: GSK_TCMDC: Percent inhibition of human HepG2 cell line. Test compounds present at 10uM.
Structure (SMILES),Inhibition [1] [%],Inhibition [2] [%],Inhibition [3] [%]
Cc1c(Cc2ccc(F)cc2)c(Cl)nc2nc(N)nc(N)c12,92,1,66
COc1ccc(C)c(Nc2ccnc(Nc3cccc(-c4nc5ccccc5[nH]4)c3)n2)c1.Cl,98,35,27
COc1ccc(CCN(C)CCCOc2ccc(NC(=O)COc3cccc4sc5ccccc5c(=O)c34)cc2)cc1OC,94,90,99
CCN(CC)c1ccc(C(=O)Cn2ccc(=N)cc2)cc1,84,64,92
Cl.N#Cc1ccc2c(c1)CCN(CCC1CCC(NC(=O)Nc3ccnc4ccccc34)CC1)C2 (configuration not stated),100,77,38
CSc1cccc(Nc2nc3ccc(S(=O)(=O)NC(C)C(C)C)cc3n2[C@H](C)C(C)(C)C)c1 (some centres not stated),97,98,0
CCc1c(CCNCCCCCCNCCc2ccc([N+](=O)[O-])cc2)ccc(OC)c1OC.Cl,100,2,35
CN1CCN(Cc2cccc(Nc3nccc(Nc4ccc(Oc5ccccc5)cc4)n3)c2)CC1,97,80,30
Cc1nccc2c(NC(=O)N[C@@H]3CCN(c4ncc(C(F)(F)F)cc4Br)C3)cccc12.Cl,96,27,21
Cc1cc(NC(=O)CCN2CCN(c3cccc(Cl)c3Cl)CC2)ccc1N1CCN(C(C)C)CC1.Cl,99,8,82
N#Cc1cccc(Nc2nccc(NCC(O)c3ccc(C(F)(F)F)cc3)n2)c1 (configuration not stated),100,98,23
CCN1CCC(N(Cc2ccc(-c3ccc(C(F)(F)F)s3)cc2)C(=O)Cn2c(CCc3cccc(F)c3F)nc(=O)c3ccccc32)CC1.O=C(O)C(O)C(O)C(=O)O,93,95,47
Cc1cccc(-c2nn(-c3ccccc3)c3[nH]c(=O)c(CN4CCSCC4)cc23)c1,98,98,0
CN(C)c1ccc(C=C2SC(=O)N=C2Nc2ccccc2)cc1,97,96,42
CCOC(=O)c1c[nH]c2c(sc3cc(OC)ccc32)c1=O,96,93,0
CC(CCCCC(=O)Nc1ccc(CC(C)NCCc2cccc(Cl)c2)cc1)NCCc1cccc(Cl)c1 (configuration not stated),91,0,28
CCNc1cc(C(=O)N[C@@H](Cc2ccccc2)[C@H](O)CNC(C)CC(C)C)c(F)c(N2CCCCS2(=O)=O)c1.O=CO (some centres not stated),95,66,6
CCc1ccc(C2=Nn3c(nnc3-c3cccs3)SC2)cc1,93,20,9
COc1ccc(-n2ccnc2SCC(=O)Nc2cc(C(F)(F)F)ccc2Cl)c(OC)c1,98,76,0
COc1ccc(C2CCC(NCCCCNC(=O)c3ccc(NC(=O)c4ccc(Cl)cc4)cc3)CC2)cc1 (configuration not stated),99,7,23
Cl.O=C(/C=C/c1ccc(F)cc1)NC1CCC(CCN2CCc3ccccc3CC2)CC1 (configuration not stated),91,36,27
c1ccc2c(CNc3nc(NCC4CCCCC4)nc4[nH]cnc34)cccc2c1,89,44,0
COc1cc(C(=O)Nc2cccc(-c3nc4ccccc4[nH]3)c2)ccc1OC(C)=O,83,37,16
O=[N+]([O-])c1ccc2nc(Nc3ccc(Cl)c(Cl)c3)c(Nc3ccc(Cl)c(Cl)c3)nc2c1,100,99,1
O=C(/C=C/c1ccc(Cl)c(Cl)c1)NCCCCCN1CCC(NC(=O)Nc2ccc(Cl)cc2Cl)CC1,91,33,96
CN(CCCNC(=S)NC12CC3CC(CC(C3)C1)C2)CCCNc1ccnc2cc(Cl)ccc12,100,98,73
Cc1cccc(Nc2nccc(Nc3cccc(C(=O)NCCN4CCOCC4)c3)n2)c1,91,11,10
FC(F)(F)c1ccc2[nH]c(-c3cccc(-c4ccc(CNCCN5CCNCC5)cc4)c3)nc2c1.O=C(O)C(F)(F)F,96,0,17
CN1CCN(c2ccc(Nc3c(C(N)=O)cnc4cc(-c5ccoc5)ccc34)cc2C(F)(F)F)CC1.Cl,100,97,13
